Compounds with a hit are over-represented: about 21% of the library has one in this group of screens.
HCV inh – qHTS Assay for Inhibitors of Hepatitis C Virus (HCV); hit rate 3.4% among 340,000; AID 651820, 2012; Huh7.5.1 HCVcc-Cre infection, luciferase reporter, 44 h; Potency, µM (doses to about 41.8 µM), for the others: at the top dose activity change, negative = inhibition, most hits filed as inhibitors; note: potency is the fitted concentration of half-maximal effect; % is set by controls: 0 for no effect and ±100 for the full control effect
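Cells seeded at 1,000/well and cultured 4 h, then compounds added followed by HCVcc-Cre virus (~0.5 moi). After 44 h further culture, luciferase substrate was added, plates held 15 min at room temperature, and luminescence read for 15 sec.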
Shiga toxin inh – A qHTS for Small Molecule Inhibitors of Shiga Toxin | Vero cells, Shiga toxin protein synthesis inhibition reporter | inhibition, % at 38.7 µM | hit rate 9.2% among 290,000 | AID 2315, 2010; in the data active = inhibition mostly above about 28%, no sharp cut-off; inactive = mostly below about 43%; note: 0% is about no effect
AMA1-RON2 inh – qHTS for Inhibitors of AMA1-RON; Towards Development of Antimalarial Drug Lead: Primary Screen; AlphaScreen AMA1-biotinylated RON2 peptide binding; Plasmodium falciparum AMA1 (3D7) - RON2 peptide interaction; AID 720542, 2013; Potency, µM (titrated, usually from 58.2 µM), without a hit: at the top dose activity change, negative = inhibition, usual class: inhibitors; hit rate 0.2% among 360,000;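 note: potency is the fitted concentration of half-maximal effect; 0% = vehicle wells and -100% = peptide control; nearly all actives have a fitted effect of over 45% in size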
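AMA1 (3D7) with his tag at 25 nM final met compounds first, then biotinylated RON2 peptide at 25 nM; detection used donor plus acceptor beads, 10 µg/mL apiece, read by AlphaScreen after 30 min at room temperature.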
Pf growth 96h – Primary qHTS for delayed death inhibitors of the malarial parasite plastid, 96 hour incubation; P. falciparum luciferase reporter growth, 96 h; AID 504834, 2011; Potency, µM (top dose mostly 28.7 µM), for the others: top-dose activity change, negative = inhibition, actives largely listed as inhibitors; hit rate 6.9% among 320,000; note: potency is the fitted concentration of half-maximal effect; % is set by controls: 0 for no effect and ±100 for the full control effect
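P. falciparum expressing integrated firefly luciferase grown in erythrocytes (2% hematocrit, 0.05% parasitemia final) with compounds for 96 hours at 37 C, 5% CO2. Growth inhibition read as loss of luminescence after adding luciferase detection reagent.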
CHX counter – Cycloheximide Counterscreen for Small Molecule Inhibitors of Shiga Toxin | cell reporter, cycloheximide protein synthesis inhibition counterscreen | max response, % | hit rate 12% among 300,000; in the data active = max response mostly above about 13%, no sharp cut-off; inactive = mostly below about 14%; note: read at 38.3 µM for the half of the compounds with a filed dose; 0% is about no effect
Pf growth 48h – Primary qHTS for delayed death inhibitors of the malarial parasite plastid, 48 hour incubation; P. falciparum luciferase growth in erythrocytes, 48 h; hit rate 5.9% among 310,000; AID 504832, 2011; Potency, µM (doses to about 28.7 µM), inactives show at the highest dose activity change, negative = inhibition, hits mostly inhibitors; note: potency is the fitted concentration of half-maximal effect; % is set by controls: 0 for no effect and ±100 for the full control effect
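A one-generation exposure of luciferase-tagged malaria parasites in RPMI 1640/Albumax erythrocyte culture, 37 C and 5% CO2. Inhibition is inferred from decreased luminescence after adding detection reagent.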
Active calls of the source: *; ? = inconclusive; / = no result given; [ ] = dose if it differs, or a comment. Unless noted, calls come from the whole dose curve; as a rule, active = well fitted curve in the direction sought with a large enough effect; inconclusive = small, poorly fitted or top-dose-only effect, or another doubt; inactive = no such curve, though single readings can be large; an effect the other way counts as inactive or inconclusive.

SMILES	HCV inh	Shiga toxin inh	AMA1-RON2 inh	Pf growth 96h	CHX counter	Pf growth 48h
COc1ccc(S(=O)(=O)Nc2cccc3cccnc23)cc1	/	-8	/	/	15	/
COC(=O)c1ccc(CNS(=O)(=O)c2ccc3ccccc3c2)cc1	6%	-11	6%	35%	-4	19%
Cc1ccc(C(=O)Nc2ccc(S(=O)(=O)NC3=NCCCCC3)cc2)cc1S(=O)(=O)N1CCOCC1	-4%	/	8%	13µM*	/	2.3µM*
CC(C)c1nnc(NC(=O)CCC(=O)NCC2CCCO2)s1 (centres undefined)	-2%	16	-8%	2.1µM*	-2	3%
O=C(O)c1cc(N(Cc2ccccc2O)Cc2cc(O)ccc2O)ccc1O	/	-4	/	/	-3	/
O=C(Nc1ccc(NC(=O)C2CC2)cc1)c1cccs1	4%	67*	1%	10µM*	43*	128%
Nc1ccc(S(=O)(=O)NCc2ccccc2)cc1	/	/	/	-5%	/	-3%
CCCC(=O)NC(c1ccc(Cl)cc1)c1ccc2cccnc2c1O (centres undefined)	1.8µM*	-7	49%	-1%	1	?
O=C(Nc1ccccc1C(=O)NC(Cc1ccccc1)C(=O)NC1CCCCC1)c1ccccc1 (centres undefined)	-11%	-5	-9%[2.32 µM]	?	-1	10µM*
O=S(=O)(NCCOc1ccccc1F)c1cccc(Br)c1	6%	/	13%	33%	/	-11%
COc1ccccc1C(C)NCC(=O)NC(=O)NCc1ccco1 (centres undefined)	2%	/	46%	-10%	/	-16%
COC(=O)[C@H](Cc1ccccc1)NC(=O)NCCc1ccc(OC)cc1	23%	1	17%	-19%	-5	12%
c1ccc(-c2nc(NCc3ccco3)c3oc4ccccc4c3n2)cc1	?	2	-23%	?	13	?
O=C(/C=C/c1ccc2ccccc2c1)c1ccoc1	-9%	53*	-4%	58%	34*	70%
COc1ccc(Cl)cc1NC(=O)CN1CCCCCC1	-10%	15	-2%	?	2	-5%
CC(=O)Oc1oc(-c2ccccc2)nc1C=Nc1ccc(N(C)C)cc1	-3%	39	-9%	54%	10	53%
CCOC(=O)C1=C(c2ccccc2)NC(N)=NC1c1ccc(OCc2ccc(C(=O)OC)cc2)cc1 (centres undefined)	?	2	-16%	7.4µM*	-2	4.7µM*
CN1/C(=C\C(=O)COC(=O)c2ccco2)C(C)(C)c2ccccc21	-7%	9	-1%	14%	28	0%
CN(C)c1cc[n+](CC(=O)Nc2cc(C(F)(F)F)ccc2Cl)cc1	18%	-6	24%	0.83µM*	0	1.7µM*
CC(C)CCC[C@@H](C)[C@@H]1CC[C@H]2C3=CC=C4CC(O)CC[C@]4(C)[C@H]3CC[C@@]21C (some centres undefined)	/	17	/	/	-4	/
COc1cc(C2C(C#N)=C(N)Oc3c2ccc2ccccc32)ccc1OCC(=O)Nc1ccc(C)cc1 (centres undefined)	2µM*	-1	-12%[11.6 µM]	0%	-2	10µM*
COc1ccc(C(=O)Nc2cccc(S(=O)(=O)NCc3ccco3)c2)cc1	?	/	-17%	/	/	/
COc1ccc(F)cc1Cn1nc(C(=O)O)c2ccccc2c1=O	?	-6	-14%	31%	-1	23%
Cc1c(CCOC(=O)C23CC4CC(CC(C)(C4)C2)C3)sc[n+]1Cc1ccccc1	-2%	-12	21%	12µM*	-1	3.3µM*
Cc1ccc(C(=O)O/N=C(\N)c2ccccn2)cc1	13%	-30	42%	-11%	-18	?
SMILES	HCV inh	Shiga toxin inh	AMA1-RON2 inh	Pf growth 96h	CHX counter	Pf growth 48h
COC(=O)c1c(C)[nH]c(/C=N/Nc2ccccc2)c1C	-15%	60	11%	?	20*	5.2µM*
C[C@]12CC[C@H](O)C[C@H]1CC[C@@H]1[C@@H]2C[C@@H](O)[C@]2(C)[C@@H](C3=CC(=O)OC3)CC[C@]12O	0.56µM*	/	5%	-7%	/	-5%
Cc1ccc(S(=O)(=O)N2CCOCC2)cc1C(=O)NC1CCSc2ccccc21 (centres undefined)	-3%	17	-4%	2%	17	-19%
CCCC[n+]1ccc(-c2nc3ccc([N+](=O)[O-])cc3[nH]2)cc1	6%	6	9%	?	7	?
Cc1cccc(CSc2nnc(-c3cnccn3)n2C)c1	2%	45*	-1%	33%	17*	-36%
Cc1cccc(N(C(=O)c2cnc3n(c2=O)CCS3)C2CCCCC2)c1	-19%	11	0%	164%	-2	8%
O=C(N/N=C/c1ccc(OCC(=O)N2CCCCC2)cc1)c1ccccc1	6%	40	2%	?	30*	?
COc1ccc(OCc2nnc(SC(C)C(=O)Nc3ccc(N4CCOCC4)cc3)n2C)cc1 (centres undefined)	4%	/	5%	/	/	/
COc1ccc(CNC(=O)c2oc3ccc(S(=O)(=O)N4CCOCC4)cc3c2C)cc1	-29%	-3	4%	?	2	12µM*
Cc1cc(NS(=O)(=O)c2ccc(N3C(=O)C4C5C=CC(C5)C4C3=O)cc2)nc(C)n1 (centres undefined)	36%	16	-12%	?	14*	-9%
CC1CC1C(=O)Nc1nc(-c2ccccc2)cs1 (centres undefined)	?	84*	2%	3%	39*	/
COc1cc(OC)c(C(=O)OC(C)C(=O)Nc2cccc(C(F)(F)F)c2)cc1OC (centres undefined)	?	-9	-19%[2.32 µM]	9.3µM*	-3	?
Cc1cc(OCC(=O)OCC(=O)N2CC(C)CC(C)C2)ccc1Cl (centres undefined)	1%	/	23%	-26%	/	?
Clc1ccc(-c2noc(CN3CCOCC3)n2)cc1	13%	68*	-10%	50%	57*	402%
CC1(C)Cc2c(C#N)c(N3CCN(C(=O)c4ccco4)CC3)nc(-c3ccco3)c2CS1	8.9µM*	-9	?	?	0	4.7µM*
CCN1CCN(c2ccc(S(=O)(=O)N3CCCCC3)cc2NC(=O)c2cc3ccccc3o2)CC1	?	/	-2%	2.1µM*	/	4.1µM*
CCC(CC)C(=O)N(C)c1c(C)nc2c(OCc3ccc(Cl)cc3Cl)cccn12	/	/	-14%	/	/	/
Cc1ccc(NC2=NCC(=O)N2Cc2ccc3c(c2)OCO3)c(C)c1	3%	0	-7%	35%	-3	4%
CC(c1ccccn1)N(C)C(=O)c1ccc2nc(Cc3ccccc3F)oc2c1 (centres undefined)	14%	72*	12%	0%	53*	12%
Cn1cnc(C(=O)NCc2ccccc2)c1C(=O)NCc1ccccc1	4%	/	13%	/	/	/
COc1ccc(CN2C[C@@H](CO)O[C@@H](n3cnc4c(NC5CCC5)ncnc43)C2)cc1	/	/	-14%	/	/	/
CCN(CC)CCN(C(=O)c1ccc2ccccc2c1)c1nc2cc3c(cc2s1)OCO3	?	-7	-6%	?	-3	?
